# Reference: PubChem BioAssay AID651599 (National Center for Advancing Translational Sciences (NCATS), 2012)
# Records with an inconclusive call do not appear. The source made the active and inactive calls. The call rests on the fitted dose curve; in most records, active means well fitted inhibition curve with a large enough effect; inconclusive means small, poorly fitted or top-dose-only effect; inactive means no such curve, though single readings can be large or run the other way.
# Molecular target: Tumor susceptibility gene 101 protein (Homo sapiens) (UniProt Q99816)
# Sequence (Q99816 whole entry, looked up): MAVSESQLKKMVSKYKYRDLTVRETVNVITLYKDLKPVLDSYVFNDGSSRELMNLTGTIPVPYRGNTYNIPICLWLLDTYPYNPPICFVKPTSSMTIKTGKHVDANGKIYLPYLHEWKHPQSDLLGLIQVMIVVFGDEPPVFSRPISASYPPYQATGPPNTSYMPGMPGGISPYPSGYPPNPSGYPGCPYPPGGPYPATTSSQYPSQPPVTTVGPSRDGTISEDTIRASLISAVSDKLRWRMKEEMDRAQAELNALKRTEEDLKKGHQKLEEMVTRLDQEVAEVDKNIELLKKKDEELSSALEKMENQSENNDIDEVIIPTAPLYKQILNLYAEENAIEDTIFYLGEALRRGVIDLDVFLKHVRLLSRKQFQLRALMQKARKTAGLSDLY
# Assay: qHTS Assay for Iinhibitors of HIV-1 Budding by Blocking the Interaction of PTAP/TSG101: Hit Validation in TR assay
# Settings: Tsg101 binding domain + Texas Red-labeled PTAP peptide, fluorescence polarization, 20 min; series mostly up to 57.5 µM; activity change, negative = inhibition: at the top concentration
# In short: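 Texas Red-PTAP peptide (50 nM) binding to Tsg101 binding domain (10 uM), both final, in pH 7.5 HEPES buffer, read as polarization after 20 min at room temperature; compounds pinned before peptide addition.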
# On the % scale 0 is the no-effect control and ±100 the full control effect; potency means the concentration at half of the fitted maximal effect.
SMILES,"activity change, negative = inhibition",Potency
CSc1c(C#N)c(N)nc2sc(C(=O)c3ccc(Cl)c(Cl)c3)c(N)c12,8.16% (inactive),
CC1(C)Cc2c(C#N)c(SCCC#N)nc(N3CCOCC3)c2CS1,29.3% (inactive),
Cc1ccc(C2C=C(c3ccccc3)Nc3nc(NS(C)(=O)=O)nn32)cc1 (centres undefined),-8.43% (inactive),
O=C1/C(=C/c2cccc(F)c2)Oc2cc(O)ccc21,-2.21% (inactive),
COc1ccc(C2=CC(c3ccco3)n3ncnc3N2)cc1 (centres undefined),-21.5% (inactive),
N#CC(C#N)=C1C=C2C=C(N3CCCCC3)CCC2CC1 (centres undefined),8.21% (inactive),
CCc1ccc(/C=C2/C(=O)N(C)C(=S)N2CC(=O)OC)s1,-11.4% (inactive),
N#C/C(=C\C=C\c1ccccc1)c1nc(-c2ccc3c(c2)OCO3)cs1,62.8% (inactive),
Cc1c2cc(O)c(=O)cc-2oc2cc(O)c(O)cc12,9.22% (inactive),
C=CCOc1ccc(C2OC34CCCCC3C(C#N)(C#N)C2(C#N)C(=N)O4)cc1 (centres undefined),-21.9% (inactive),
CN(C)c1ccc(N=Cc2nc(-c3ccccc3)oc2O)cc1,22.6% (inactive),
CS(=O)(=O)Nc1nc2n(n1)C(c1ccccc1)C=C(c1ccc(Br)cc1)N2 (centres undefined),13.1% (inactive),
O=C(c1ccccc1)[C@@H]1[C@@H]2C(=O)N(c3ccc(F)cc3)C(=O)[C@@H]2C2CCCN21 (some centres undefined),54.6% (inactive),
Cc1cc([N+](=O)[O-])ccc1-c1ccc(/C=N/NC(=O)Cc2ccccc2)o1,-16.7% (inactive),
CC(C)(C)N=Cc1c(O)ccc2oc3c(c12)CCCC3,"-591% [at 57.5 µM, above what the read-out allows, likely interference] (inactive)",
O=[n+]1c2c(n([O-])c3cc(F)c(N4CCCC4)cc31)CCC2,27.5% (inactive),
CCC1CCCCN1C(=O)c1cc2cc(Br)ccc2oc1=O (centres undefined),-6.72% (inactive),
CCN(CC)C(=O)[C@H]1CC(CC(=O)NCc2cccc(C(F)(F)F)c2)C(=O)N2CCc3c([nH]c4ccc(OC)cc34)[C@]12C (some centres undefined),25.7% (inactive),
O=C(OCCN1C(=O)c2cccc3c(N4CCOCC4)ccc(c23)C1=O)c1ccc(Cl)cc1,-16.3% (inactive),
Nc1c(C(=O)Nc2ccc(F)cc2)sc2nc(-c3cccs3)cc(C(F)(F)F)c12,-0.694% (inactive),

SMILES,"activity change, negative = inhibition",Potency
Nc1c(C(=O)c2cccs2)sc2nsc(SCCN3CCCCC3)c12,11% (inactive),
O=c1cc2oc3cc(O)c(O)cc3c(-c3ccccc3O)c-2cc1O,,16.3 µM (active)
COc1cc(C2C=C(c3cccs3)Nc3ncnn32)cc(OC)c1OC (centres undefined),-1.35% (inactive),
Cc1cc[n+](-c2[nH]c(=O)sc2/C=N/NC([S-])=Nc2ccccc2)cc1,-24.2% (inactive),
COc1ccc(OC)c(NC(=O)CCN2CC(C)CC(C)C2)c1 (centres undefined),-0.696% (inactive),
Cc1ccccc1N1C(=O)c2cccc3c(N(C)CCO)ccc(c23)C1=O,,32.6 µM (active)
Cc1cc[n+](-c2[nH]c(=O)sc2/C=N/NC([S-])=Nc2ccccc2)cc1C,-16.8% (inactive),
COc1ccc(OC)c(/C=c2\sc3nc(-c4cccs4)nn3c2=O)c1,-4.15% (inactive),
COc1ccccc1Nc1nc2ccc(C)cc2cc1C#N,-8.34% (inactive),
CCc1c(C)sc(NC(=O)c2ccccc2[N+](=O)[O-])c1C(N)=O,-10.6% (inactive),
O=C1C=CC(=O)c2c(O)c(CO)c(CO)c(O)c21,-27.2% (inactive),
COc1ccccc1NC(=O)/C(C#N)=C/c1cc([N+](=O)[O-])ccc1N1CCCC1,-11.4% (inactive),
O=C(N/N=C/c1ccccc1Cl)c1[nH]c2ccc(Br)cc2c1-c1ccccc1,-8.23% (inactive),
CC1(C)CC(=O)C2=C(C1)OC(N)=C(C#N)C2c1cc2c(cc1[N+](=O)[O-])OCO2 (centres undefined),-1.84% (inactive),
CCCCOC(=O)c1ccc(NC(=O)/C(C#N)=C/c2ccc(-c3ccccc3)o2)cc1,-17.3% (inactive),
COc1ccccc1N1C(C)=CC(=C(C#N)c2nc3ccccc3s2)C=C1C,28.4% (inactive),
Nc1ccc2nc(-c3ccccc3)c(-c3ccccc3)nc2c1,-4.17% (inactive),
S=C(Nc1ccc(N2CCOCC2)cc1)Nc1ccc2nc(-c3ccco3)c(-c3ccco3)nc2c1,-2.44% (inactive),
O=C(OCCN1C(=O)c2cccc3c(N4CCOCC4)ccc(c23)C1=O)c1ccc(Cl)cc1Cl,8.29% (inactive),
